Measured values as given in PubChem BioAssay (NCI).
About 83,000 compounds went through this panel and 20% of them were active in at least one assay; those are over-represented in the sample as a whole.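 Compound tested at a single concentration for 48 hours in 96-well plates; a percent growth value below 10 was scored as active.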 Unmarked numbers belong to inactive results. Calls of active or inactive are those of the source.

Tests used:
Experiment in all cases: NCI-60 one-dose screen, 48 h (100 = growth as untreated, 0 = no growth, -100 = all killed)
Settings in all cases: 10 µM unless noted
T-47D breast = system: T-47D breast
BT-549 breast = system: BT-549 breast
MDA-MB-435 melanoma = system: MDA-MB-435 melanoma
SW-620 colon = system: SW-620 colon
MCF7 breast = system: MCF7 breast
HCT-116 colon = system: HCT-116 colon
HCC-2998 colon = system: HCC-2998 colon
KM12 colon = system: KM12 colon

Row | Compound | growth (T-47D breast) | growth (BT-549 breast) | growth (MDA-MB-435 melanoma) | growth (SW-620 colon) | growth (MCF7 breast) | growth (HCT-116 colon) | growth (HCC-2998 colon) | growth (KM12 colon)
1 | COc1ccc(/C=C/C(c2cc(OC)c(OC)c(OC)c2)n2ccnc2)cc1O (stereo not given) | 40.6% | 44.3% | -25.6% (active) | 17.4% | 17.9% | 16.7% | 77% | 29%
2 | COc1cccc(/C=N/NC(=O)c2ccccc2N2CCCC2)c1O | 24.7% | 17.8% | 85.5% | 45.3% | 5.29% (active) | 4.81% (active) | 51.8% | 46.5%
3 | Nc1ncnc2c1N=C(c1ccc3c(c1)OCO3)CC(c1cccc(Nc3ccnc4cc(C(F)(F)F)ccc34)c1)N2 (stereo not given) | 87.5% | 112% | 92.6% | 69.1% | 36.6% | 70.3% | 90.6% | 50.1%
4 | COc1ccc(/C=C2\COc3ccc(O)cc3C2=O)cc1 | 87.9% | 87.8% | 78.7% | 84.6% | 15.4% | 77.7% | 103% | 58%
5 | C=CCN1C(=O)c2cccc3c(N4CCOCC4)ccc(c23)C1=O | -2.1% (active) | -47.8% (active) | 0.357% (active) | 7.24% (active) | -0.408% (active) | -25.4% (active) | -34% (active) | -56.4% (active)
6 | CCn1c(-c2cc3c([nH]c4ccccc43)c(-c3cccc(O)c3)n2)n[nH]c1=S | 11.7% | 26.7% | -24.2% (active) | 62.8% | 32.6% | 48.2% | 68.3% | 28.4%
7 | NC(=O)c1c(NC(=O)c2cccc(C(F)(F)F)c2)sc2c1CCC(=O)C2 | -3.77% (active) | -28.2% (active) | -12.2% (active) | -12.4% (active) | 5.02% (active) | -28.2% (active) | 16.1% | 0.496% (active)
8 | Cc1ccc(-c2nc(-c3cn(C)c4ncccc34)cs2)cc1 | -3.08% [100 µM] (active) | -42.1% [100 µM] (active) | -39.5% [100 µM] (active) | -11.6% [100 µM] (active) | -18% [100 µM] (active) | -73.1% [100 µM] (active) | -67.9% [100 µM] (active) | -55.5% [100 µM] (active)
9 | COC(=O)c1c2c(c(C)[n+]([O-])c1C)C(=O)C(NCc1ccc(OC)cc1)=CC2=O | 3.48% (active) | 56% | -67.6% (active) | 6.71% (active) | -7.88% (active) | 3.89% (active) | 15.1% | 14.3%
10 | S=c1[nH]c(=S)c2c(-c3ccccc3)c(-c3ccccc3)oc2[nH]1 | 91.4% | 119% | 97.3% | 101% | 94.3% | 97.9% | 101% | 102%
11 | COc1ccc(C(=O)/C=C/c2ccc(Cl)cc2)cc1S(=O)(=O)Nc1c(N)nc(SC)[nH]c1=O | 62.5% | 60.5% | 80% | 7.52% (active) | 18.8% | 11.4% | 90.8% | 12.8%
12 | COC1=C(C)C(=O)N2[C@@H]1[C@H](c1ccccc1)OC21C=CC(=O)C=C1 | 17.6% | -34.1% (active) | -48.8% (active) | -36% (active) | 7.61% (active) | -51% (active) | 35.7% | 52.8%
13 | N#Cc1ccc(O)c(C2=NCC(Cc3ccccc3)O2)c1 (stereo not given) | -1.96% (active) | 37.7% | 64.5% | 40.2% | 39% | 14.9% | 72.3% | 40.9%
14 | C=C(C)[C@@H]1CC[C@]2(C)[C@H](CC=C3[C@@H]4CC(C)(C)CC[C@]4(CO)CC[C@]32C)[C@@]1(C)CCCN | -26.5% (active) | 64.6% | -84% (active) | -81.9% (active) | -41.4% (active) | -79.6% (active) | -76% (active) | -53.9% (active)
15 | CCOc1cccc(/C=N/NC(=O)c2cccc(Nc3ccnc(C(F)(F)F)c3)c2)c1O | 27.6% | 48.5% | 34.4% | 36.6% | 17.4% | 13% | 43.5% | 38.9%
16 | COc1ccc(-c2nc(-c3cn(C)c4ncccc34)cs2)cc1 | -6.67% [100 µM] (active) | -30.1% [100 µM] (active) | -43.6% [100 µM] (active) | 10.8% [100 µM] | -17.8% [100 µM] (active) | -75.3% [100 µM] (active) | -9.69% [100 µM] (active) | 3.74% [100 µM] (active)
17 | COc1ccc(Cn2cc3c(c2-c2ccccc2)CCc2cnoc2-3)cc1 | 64.7% | 45.3% | 3.43% (active) | 18.3% | 14.6% | 0.167% (active) | 12.5% | 0.62% (active)
18 | N#Cc1c(-c2ccccc2)nc(SCc2nnc(-c3ccc(Cl)cc3)o2)[nH]c1=O | 53.8% | 76.3% | 109% | 100% | 91.3% | 83.9% | 103% | 102%
19 | NC(=O)c1c(NC(=O)c2cccs2)sc2c1CCC(=O)C2 | 8.16% (active) | 8.21% (active) | 43.7% | 15.1% | 45.1% | 4.11% (active) | 72.9% | 20.3%
20 | O=C1c2ccccc2C(=O)C1c1ccc(Br)cc1 | 108% | 101% | 97.9% | 99.9% | 87.7% | 92.4% | 98% | 107%
21 | Cn1ccc(=O)nc1 | 99.1% | 110% | 106% | 53.5% | 52.2% | 60.6% | 96.8% | 95%
22 | CCN(CC)CCCN1C(=O)c2c(c(C)c3c(oc4ccc(OC)cc43)c2C)C1=O | 105% | 119% | 109% | 97.9% | 98.3% | 93.3% | 105% | 104%
23 | COc1cc(C(=O)n2nc(N3CCOCC3)c3cc(-n4cccc4)ccc32)cc(OC)c1OC | 60.5% | 56.2% | 75.2% | 67.5% | 52.1% | 48.6% | 99.7% | 81.8%
24 | COc1ccc(/C=C2\CN(C(=O)C(Cl)Cl)C/C(=C\c3ccc(OC)cc3)C2=O)cc1 | 2.86% (active) | -19.3% (active) | -37.4% (active) | -41.5% (active) | -28.5% (active) | -70.2% (active) | -77% (active) | -70.3% (active)
25 | COc1ccc2c(c1)c(-c1nc(-c3c[nH]c4ncccc34)cs1)cn2CCCN1CCOCC1 | 31.7% | 52.2% | 47% | 21.2% | 13.3% | 25.3% | 65.5% | 17%
26 | Cc1ccc(C=C2C(=O)NC(=O)NC2=O)cc1 | 113% | 104% | 109% | 109% | 98.8% | 108% | 112% | 108%
27 | COc1cc2c(c(OC)c1OC)C(=O)CC(c1cccc(NC(=O)c3ccc(C#N)cc3)c1)O2 (stereo not given) | 8.42% (active) | 43.7% | 74% | 95.9% | 65.6% | 62% | 101% | 70.9%
28 | COc1ccc(Nc2ncccc2/C=C/C(=O)c2cc(OC)c(OC)c(OC)c2)cc1 | -4.22% (active) | -35% (active) | -35.8% (active) | -68.3% (active) | -61.3% (active) | -50.2% (active) | -75.9% (active) | -87.5% (active)
29 | CSC1=Nc2c(c(C)c(-c3ccccc3)n2CCCC(=O)O)C2=NC(=O)C[C@H](C)N12 | 113% | 105% | 102% | 102% | 88.8% | 101% | 104% | 97.1%
30 | O=S(=O)(NCCNc1nccc(-c2c(-c3cccc(O)c3)nc3occn23)n1)c1ccc(Br)cc1 | 11.3% | 45.1% | 13.1% | 34.8% | 17.7% | 10.2% | 50.7% | 27%
